Data taken from PubChem BioAssay AID1851 (National Center for Advancing Translational Sciences (NCATS), 2009).
Values joined by “and” are separate entries in the source; they are usually repeats but may differ in a detail not shown here. Identical values can stand only once. Hit rate of the full screen: of about 16,000 compounds, about 5,700 (36%) were called active. Not shown: some 24% with an inconclusive outcome. The call rests on the fitted dose curve; in most records, active means well fitted curve in the direction sought with a large enough effect; inconclusive means small, poorly fitted or top-dose-only effect, or effect the other way; inactive means no such curve, though single readings can be large or run the other way. Some of the results follow. A structure can be active in one record and inactive in another.

target: Cytochrome P450 1A2 (Homo sapiens) (UniProt P05177); assay: Cytochrome panel assay with activity outcomes; details: recombinant CYP, pro-luciferin dealkylation, luminescence, p450-cyp1a2; series mostly up to 57.1 µM
On the % scale 0 is the no-effect control and ±100 the full control effect.

Sequence of Cytochrome P450 1A2 (Homo sapiens) (P05177 whole entry, looked up): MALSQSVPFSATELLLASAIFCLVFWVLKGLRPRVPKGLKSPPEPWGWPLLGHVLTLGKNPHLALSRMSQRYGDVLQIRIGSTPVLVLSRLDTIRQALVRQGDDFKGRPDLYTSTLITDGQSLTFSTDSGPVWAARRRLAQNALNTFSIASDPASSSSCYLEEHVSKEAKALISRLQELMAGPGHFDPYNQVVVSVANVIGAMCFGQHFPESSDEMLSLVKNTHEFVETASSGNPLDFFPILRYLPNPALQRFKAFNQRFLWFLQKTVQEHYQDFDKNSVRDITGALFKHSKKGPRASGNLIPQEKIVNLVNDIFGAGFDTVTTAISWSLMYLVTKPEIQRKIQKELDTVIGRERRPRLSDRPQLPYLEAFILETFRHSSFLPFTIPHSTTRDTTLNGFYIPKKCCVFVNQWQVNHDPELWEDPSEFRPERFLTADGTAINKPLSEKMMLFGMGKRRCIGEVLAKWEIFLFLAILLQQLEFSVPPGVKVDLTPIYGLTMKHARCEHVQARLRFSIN

AC50, inactive:
CC[C@]1(O)C[C@@H]2CN(CCc3c([nH]c4ccccc34)[C@](C(=O)OC)(c3cc4c(cc3OC)N(C=O)[C@H]3[C@@](O)(C(=O)OC)[C@H](C(=O)OC)[C@@]5(CC)C=CCN6CC[C@]43[C@H]65)C2)C1, COc1cccc(OC)c1OCCCN1CCOCC1, NCCc1ccn[nH]1, NC(=O)C1(N2CCCCC2)CCN(C(=S)Nc2ccc(Cl)cc2)CC1, Cc1ccc(CNC(=O)CCc2c(C)nc3ncnn3c2C)cc1, COc1ccc(C(=O)N2CCC3(CCN(Cc4cc(C(F)(F)F)cc(C(F)(F)F)c4)CC3)CC2)cc1, COc1ccc2cc(C)c3nnc(SCC(=O)Nc4nc(-c5ccccc5)cs4)n3c2c1, O=C(Nc1ccccc1[N+](=O)[O-])C1C(c2ccccc2)=C1c1ccccc1, CS(=O)(=O)Nc1ccc(S(=O)(=O)N2CCOCC2)cc1, Cc1ccc(S(=O)(=O)NC(=O)CSc2nc3ccccc3s2)cc1, COCCNC(=O)C1CC(c2cccc(OC)c2)=NO1 (centres undefined), COC(=O)C1CC1C(NC(=O)[C@H]1CCCCN1)c1ccccc1 (some centres undefined), COc1ccc(/C=C/C(=O)NCc2cn(C)nc2C)cc1COc1ccc(Br)cc1, COC(=O)[C@@]1(Cc2ccc(F)cc2)[C@H]2c3cc(C(=O)N(C)C)n(Cc4ccc(C(F)(F)F)nc4)c3C[C@H]2CN1C(=O)c1ccccc1, O=C(c1csnn1)N1CCC2(CC1)CN(C(c1ccccc1)c1ccccc1)C2, Cc1noc(C)c1C(=O)N1CCC2(CCCN(Cc3ccccc3)C2)CC1, N[C@@H](C(=O)O)c1ccc(C(=O)O)c(O)c1, O=C(c1csnn1)N1CCC2(CC1)CN(c1ccccc1)C2, COc1cccc(-c2cc(C(=O)N/N=C/c3ccc(OC)c(COC(C)=O)c3)c3ccccc3n2)c1, CCn1c(-c2ccccc2Cl)nn(CC(=O)Nc2ccccc2OC)c1=S, Cc1cc(C)n(-c2ccc(C(=O)Nc3cc(C(F)(F)F)ccc3N3CCOCC3)cc2)n1, COCCn1c(Cc2ccccc2)nnc1SCc1nc2ccccc2c(=O)[nH]1, C[C@@H]1O[C@H](O[C@@H]2[C@H](C)O[C@H](O[C@@H]3[C@H](C)O[C@H](O[C@H]4CC[C@]5(C)[C@@H](CC[C@@H]6[C@H]5C[C@@H](O)[C@]5(C)[C@@H](C7=CC(=O)OC7)CC[C@]65O)C4)C[C@@H]3O)C[C@@H]2O)C[C@H](O)[C@@H]1O, COC(=O)c1ccc2ccn(CC(=O)NC3CCCCC3)c2c1, Cc1ccc(NC(=O)NNS(=O)(=O)c2ccc(Br)cc2)cc1, C[C@H]1NC(=O)NC1=O

AC50, active:
FC(F)(F)c1ccc(N2CCOCC2)c(Nc2nc3ccccc3n3cnnc23)c1 6.31 µM, Clc1ccc(-c2noc(CN3CCCCC3)n2)cc1 0.631 µM, Cc1nc2c3cnn(-c4ccc(C)c(C)c4)c3ncn2n1 8.91 µM, CCOC(=O)NCc1ccc2c(c1)cc(C)n2C 2 µM, CCNc1ncc2nc(-c3ccccc3)c(=O)n(CCOC)c2n1 3.16 µM, CCOC(=O)N/N=C\c1ccc([N+](=O)[O-])o1 12.6 µM, CO/N=C(/CNC(=O)c1ccc(Cl)cc1Cl)c1ccc(Cl)cc1 2.51 µM, COC(=O)c1scc(C)c1NC(=O)Cc1ccccc1 12.6 µM, C/C(=C\C(=O)c1ccc(Br)cc1)NCc1ccc2c(c1)OCO2 1.41 µM, Cc1[nH]nc(-c2ccc(OCc3cnn(-c4ccccc4)c3)cc2O)c1Oc1ccccc1F 22.4 µM, Cn1c(=O)c2[nH]c(-c3ccccc3)nc2n(C)c1=O 2 µM, Clc1cccc(Oc2cnc3ccccc3n2)c1 2.51 µM, Cc1cc(C)n2nc(-c3sccc3-n3cccc3)cc2n1 5.01 µM, CC(Oc1ccccc1)c1ccnn1S(=O)(=O)c1ccccc1 (centres undefined) 25.1 µM, O=C(Nc1ccccc1Cl)c1ccn[nH]1 0.794 µM, O=c1c(-c2cccc(Cl)c2)nc2cncnc2n1-c1ccccc1 2 µM, CCN(CC)CCNc1ccc(CO)c2sc3ccccc3c(=O)c12 0.126 µM, Cc1ccccc1-c1cc(N(C)C)ncn1 2 µM, O=C(NCCCn1ccnc1)c1ccc(Br)c(S(=O)(=O)N2CCOCC2)c1 1.78 µM, CCNc1nc(Sc2ccc(C)cc2)cc(C(F)(F)F)n1 3.16 µM, CCc1c(C(=O)O)[nH]c2ccc(Br)cc12 5.01 µM, Cc1n[nH]c(=S)n1/N=C/c1ccccc1OCc1ccc(Cl)cc1 1.58 µM, Cc1ccc(C(=O)/C=C2\NCC(C)NC2=O)cc1 (centres undefined) 15.8 µM, c1ccc2cc(Sc3ncnc4c3oc3ccccc34)ccc2c1 1.58 µM, Brc1ccc2ncnc(Nc3cccc4ccccc34)c2c1 1.58 µM, CNc1cc(CS(=O)c2ccccc2)nc(-c2ccccc2)n1 (centres undefined) 14.1 µM

AC50, inactive and 39.8 µM (active):
N#Cc1cc2nc(O)c(O)nc2cc1[N+](=O)[O-]

activity, negative = inhibition, inactive:
C[C@@H]1/C=C\CC(=O)OC[C@H](C)C(=O)N2CCC[C@@H]2C(=O)OC1 -1.21% [at 11.4 µM], CCOC(=O)N/N=C1/C[C@@H](O)[C@@H](O)[C@@H]2[C@@H]3C(=O)N(CC)C(=O)[C@H]3CC[C@@H]12 -5.68% [at 11.4 µM], CO[C@H]1COC(=O)C/C=C\[C@@H](C)COC(=O)[C@@H](OCc2ccccc2)/C=C\[C@@H]1C -1.45% [at 11.4 µM], CN[C@@H](c1ccncc1)[C@@H](NC)c1ccncc1 -13.3% [at 11.4 µM], c1ccc(C(CCN2CC3CCC(CC3)C2)c2ccccc2)cc1 9.33% [at 11.4 µM], CCSC[C@@H](N)C(=O)O -1.61% [at 2.29 µM], CC(=O)OC[C@H]1O[C@@H](O/N=C(\C)CCN2CCCc3nc(C)c(C)cc32)[C@H](OC(C)=O)[C@@H](OC(C)=O)[C@H]1OC(C)=O 0.931% [at 11.4 µM], C[N+]1(C)CCc2cc(O)c(O)cc2[C@H]1Cc1ccc(O)c(O)c1 -12.1% [at 2.29 µM], O=C(O)CC1(C(=O)O)CCCCC1 5.1% [at 2.29 µM], CO/N=C\[C@@H](C)[C@H](OCc1ccccc1)C(C)C -4.31% [at 11.4 µM], CC(=O)C[C@H](c1ccc([N+](=O)[O-])cc1)c1c(O)c2ccccc2oc1=O -0.353% [at 25.6 µM]
